# According to PubChem BioAssay (NCI):
# Several values for one entry are separate records, joined by “and”; a condition that tells them apart may be missing. Equal entries are not always repeated. Compounds without any hit were thinned out: in the full panel of roughly 79,000, 15% have a hit. A number with no mark means an inactive call. Activity calls are given as the source filed them. Cut-off read from the data, not from the text of the source: active = growth inhibition above about 70%; inactive = the rest.
# Key:
# [1] = NCI Yeast Anticancer Drug Screen. Data for the rad50 strain (AID 155);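 note: 0% = growth of vehicle-only cultures of the same strain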; conditions: S. cerevisiae rad50 strain growth inhibition, stronger effect = higher value; at 50.0 µM unless noted
# Summary of the method: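 Vehicle-treated cultures provide the reference for the growth inhibition reported for compound-exposed, repair-deficient yeast.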
# [2] = NCI Yeast Anticancer Drug Screen. Data for the mec2-1 strain (AID 157); conditions: S. cerevisiae mec2-1 strain, stronger effect = higher value; at 50.0 µM unless noted
# Summary of the method: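 Vehicle-treated cultures served as reference for growth inhibition of compound-exposed mec2-1 yeast.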
# [3] = NCI Yeast Anticancer Drug Screen. Data for the sgs1 mgt1 strain (AID 161);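 note: 0% = growth of cultures given vehicle only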; conditions: S. cerevisiae sgs1 mgt1 strain, stronger effect = higher value; at 50.0 µM unless noted
# Summary of the method: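 Inhibition of yeast growth, normalised to vehicle-treated controls, is reported for a strain bearing genetic alterations in DNA damage repair.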
# [4] = NCI Yeast Anticancer Drug Screen. Data for the cln2 rad14 strain (AID 165);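 note: 0% = growth equal to vehicle treated cultures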; conditions: S. cerevisiae cln2 rad14 strain, stronger effect = higher value; at 50.0 µM unless noted
# Summary of the method: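 Each compound was tested on cln2 rad14 yeast. Inhibition of growth was calculated against vehicle-exposed controls.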
# [5] = NCI Yeast Anticancer Drug Screen. Data for the bub3 strain (AID 167); conditions: S. cerevisiae bub3 mutant strain, stronger effect = higher value; at 50.0 µM unless noted
# Summary of the method: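 Mutant yeast screening strain plus compound; vehicle-treated cultures serve as the 0% inhibition reference.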
# [6] = NCI Yeast Anticancer Drug Screen. Data for the mlh1 rad18 strain (AID 175); conditions: S. cerevisiae mlh1 rad18 strain growth inhibition, stronger effect = higher value; at 50.0 µM unless noted
# Summary of the method: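 Vehicle-treated cultures served as the reference for growth inhibition in a yeast strain carrying DNA damage repair alterations exposed to each compound.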
SMILES,growth inhibition [1],growth inhibition [2],growth inhibition [3],growth inhibition [4],growth inhibition [5],growth inhibition [6]
CC(=O)NNc1nc(C)c(C(/C=C/c2ccc(Cl)cc2)=N/NC(=O)C[N+](C)(C)C)s1,15.1%,7.25%,9.15%,21.8%,21.4%,-0.25%
O=c1[nH]c(=O)c2nc(-c3cccnc3)cnc2[nH]1,2.8%,-0.1%,-9.7%,1.6%,0.85%,7.45%
O=c1cc2ccc(Cl)cc2n[nH]1,8.1%,2.7%,2.05%,-33.4%,-14.3%,4.5%
Cc1ccc2c(ccc3nc(N)nc(N)c32)c1,-0.4%,11.5%,-5.55%,-42.9%,-47.3%,-2.65%
NC1N=Nc2ccccc21 (stereo unspecified),0.05%,-5.95%,13.3%,4.3%,-1.6%,41.3%
O=C(NO)Nc1ccccc1Cl,6.45%,9.45%,10.5%,-1.65%,-4.25%,8.9%
C=C1CC(c2ccccc2)(c2cccs2)OC1=O (stereo unspecified),67.7%,93.6% (active),96.2% (active),14.3%,90.5% (active),90.7% (active)
NCCNCCNCCN,-12.4% and -8.1%,-7.65% and -20.7%,3.1%,-28.9%,-5.35%,-19.4% and 29.1%
CCn1nc(C)c2c1C(=O)NC(C)C(=O)N2 (stereo unspecified),-22.6%,-33%,-13.5%,16.4%,-22.9%,-22.4%
CCOC(C)=Nc1cc(OC)cc2c1NC(=O)CCS2,-28.9%,-20.1%,-36.6%,-50%,5.6%,-40.2%
CCOC(=O)C1=C(O)c2ccccc2C(=O)C1=O,7.35%,3.8%,21.6%,11.3%,13.2%,8.95%
O=C(Cc1ccc([N+](=O)[O-])cc1)Nc1cccc(O)c1,-4.85%,29.2%,-4.9%,-13.5%,47.4%,14.8%
COc1ccc(/C(C)=C\C(=O)O)c(O)c1OC,5.9%,6.85%,-4.65%,3.55%,22.1%,7.8%
O=C(O)C(Nc1ccc(Cl)cc1)c1ccccc1 (stereo unspecified),1.7%,3.25%,18.9%,6.5%,8.1%,-22.6%
CC(=O)OCCc1cccnc1/C=N/O,-12.9%,-22.5%,-1.4%,20.6%,-16.4%,-5.2%
NC1=C(O)C(=O)C(c2ccc3c(c2)OCO3)O1 (stereo unspecified),-17.6%,-5%,-19.9%,-30.2%,24.8%,-5.2%
CC(C)(C)N=NNc1cn(C2OC(CO)C(O)C2O)c(=O)[nH]c1=O (stereo unspecified),-16.3%,-17.6%,-16.9%,9.5%,-6.2%,-15.7%
CNC(=O)N(CCCC(NC(C)=O)C(=O)NCc1ccccc1)Cc1ccccc1 (stereo unspecified),16.1%,3.4%,-7.95%,17.6%,8.5%,18.9%
CC(=O)c1ccc(NC(=O)C(=O)C(C(=O)c2ccc(Cl)c(Cl)c2)C2OC(=O)c3ccccc32)cc1 (stereo unspecified),44.6%,38.8%,13.7%,54.1%,60.3%,49.3%
O=C1N(Cc2ccccc2)CCN1Cc1ccccc1,-37.1%,-24.6%,-11.7%,20.2%,0.6%,-22.9%
O=C(O)c1cccc(-c2ccccc2)c1O.O=C(O)c1cccc(-c2ccccc2)c1O.[Cu],41.2%,39.5%,21.6%,2.6%,33.9%,32.4%

SMILES,growth inhibition [1],growth inhibition [2],growth inhibition [3],growth inhibition [4],growth inhibition [5],growth inhibition [6]
O=C(NC(CSC(c1ccccc1)(c1ccccc1)c1ccccc1)C(=O)O)OC(c1ccccc1)c1ccccc1 (stereo unspecified),91.5% (active),95.6% (active),96.5% (active),89% (active),89.5% (active),96.5% (active)
CC(C)COC(=O)c1ccccc1,35%,7.95%,20.1%,-18.4%,-9.6%,3.6%
CCOC(=O)CCC(NC(=O)OCc1ccccc1)C(=O)NNC(=O)OC(C)(C)C (stereo unspecified),30.1%,22%,36.5%,15.7%,5.15%,21.3%
CC(C)COC(=O)C(CC(C)C)NC(=O)C(C)O (stereo unspecified),5.95%,-17.4%,-13.3%,10.8%,-14.7%,6.6%
C[n+]1c(/C=C\C=C\c2ccccc2)sc2ccccc21,16.6%,2.05%,16.1%,18.1%,3%,11.2%
OC(c1ccccc1)(c1ccccc1)C1/C(=C/c2ccccc2)C1Cc1ccccc1 (stereo unspecified),4.85%,2.4%,-7.9%,-8.1%,-3.75%,3%
Cc1ccc(Nc2ccc(C)cc2[N+](=O)[O-])cc1,18.3%,-2.25%,32.9%,15.1%,31.6%,17.6%
CCOC(=O)c1ccc(N(CCO)CCO)cc1,3.45%,12.4%,5.45%,-94.2%,32.5%,13.7%
O=C(N=C(Oc1ccccc1)Oc1ccccc1)N=C(Oc1ccccc1)Oc1ccccc1,19.9%,9.15%,8.4%,20.3%,9.15%,36%
CCCC1N[C@H](C(=O)O)CS1 (stereo partly specified),15.7%,7.1%,-1.85%,7.2%,10.1%,-3.85%
COc1ccc(C(c2cc3c(cc2O)OCO3)N2CCN(C(c3ccc(OC)c(OC)c3)c3cc4c(cc3O)OCO4)CC2)cc1OC (stereo unspecified),-3%,1.05%,1.6%,17.4%,2.2%,-17.1%
O=C1CCCC2CCCC(=O)N12,-1.35%,-0.85%,-0.4%,8.9%,1%,-9.7%
CCOC(=O)c1cnc(NN)[nH]c1=O,-5.3%,-4.9%,-10.6%,-46.4%,-13.8%,-4.65%
CCN(CC)CCCNc1ncnc2c1C(c1ccccc1)c1ccccc1-2 (stereo unspecified),8.5%,-14.7%,1.7%,6%,-4.85%,-6.9%
C1CSCCSCCS1,11.6%,0.9%,20.1%,4.85%,28%,-4.9%
O=C1NC(=O)c2c(O)cccc21,38.5%,23.6%,21.1%,18.2%,13.4%,27.9%
Cc1cc(C(=O)O)cc(C)c1N(C)C=O,-0.8%,6.25%,3.15%,2.35%,-1.05%,4.45%
O=C1NCC(CCl)O1 (stereo unspecified),8.3%,-12.2%,-2.15%,9.3%,18.1%,1.9%
COC(=O)C(=O)C(C(=O)OC)C(=O)C(=O)Nc1ccccc1C(N)=O (stereo unspecified),-33.5%,-7.55%,-25.6%,-10.2%,-27.9%,-21.2%
Cc1nc(C(N)=S)sc1C(=O)C/C(=N/N)C(=O)Nc1ccc(Cl)cc1,2.05%,-8.55%,3.2%,-3.65%,-17.8%,-20.9%
